Results published in ChEMBL document CHEMBL3988442, “University of Dundee, Small-Polar-MMV Screening Library” (2021).
For part of these data: Potency and affinity values are given separately.

What was measured:
Design in all cases: scale not given: direction of the effect not stated beside the values
[1] = target: Protein translocase subunit SecA (Escherichia coli (strain K12)) (UniProt P10408); experiment: Assay to Identify E. coli SecA ATPase Inhibitors; assay type: functional; details: 30 µM
[2] = target: T1, Ubiquitin-activating enzyme e1, putative (Leishmania donovani (strain BPK282A1)) (UniProt E9BSI1); experiment: Leishmania donovani Ubiquitin Activating Enzyme (LdE1); assay type: functional; details: 30 µM
T1 sequence (whole entry): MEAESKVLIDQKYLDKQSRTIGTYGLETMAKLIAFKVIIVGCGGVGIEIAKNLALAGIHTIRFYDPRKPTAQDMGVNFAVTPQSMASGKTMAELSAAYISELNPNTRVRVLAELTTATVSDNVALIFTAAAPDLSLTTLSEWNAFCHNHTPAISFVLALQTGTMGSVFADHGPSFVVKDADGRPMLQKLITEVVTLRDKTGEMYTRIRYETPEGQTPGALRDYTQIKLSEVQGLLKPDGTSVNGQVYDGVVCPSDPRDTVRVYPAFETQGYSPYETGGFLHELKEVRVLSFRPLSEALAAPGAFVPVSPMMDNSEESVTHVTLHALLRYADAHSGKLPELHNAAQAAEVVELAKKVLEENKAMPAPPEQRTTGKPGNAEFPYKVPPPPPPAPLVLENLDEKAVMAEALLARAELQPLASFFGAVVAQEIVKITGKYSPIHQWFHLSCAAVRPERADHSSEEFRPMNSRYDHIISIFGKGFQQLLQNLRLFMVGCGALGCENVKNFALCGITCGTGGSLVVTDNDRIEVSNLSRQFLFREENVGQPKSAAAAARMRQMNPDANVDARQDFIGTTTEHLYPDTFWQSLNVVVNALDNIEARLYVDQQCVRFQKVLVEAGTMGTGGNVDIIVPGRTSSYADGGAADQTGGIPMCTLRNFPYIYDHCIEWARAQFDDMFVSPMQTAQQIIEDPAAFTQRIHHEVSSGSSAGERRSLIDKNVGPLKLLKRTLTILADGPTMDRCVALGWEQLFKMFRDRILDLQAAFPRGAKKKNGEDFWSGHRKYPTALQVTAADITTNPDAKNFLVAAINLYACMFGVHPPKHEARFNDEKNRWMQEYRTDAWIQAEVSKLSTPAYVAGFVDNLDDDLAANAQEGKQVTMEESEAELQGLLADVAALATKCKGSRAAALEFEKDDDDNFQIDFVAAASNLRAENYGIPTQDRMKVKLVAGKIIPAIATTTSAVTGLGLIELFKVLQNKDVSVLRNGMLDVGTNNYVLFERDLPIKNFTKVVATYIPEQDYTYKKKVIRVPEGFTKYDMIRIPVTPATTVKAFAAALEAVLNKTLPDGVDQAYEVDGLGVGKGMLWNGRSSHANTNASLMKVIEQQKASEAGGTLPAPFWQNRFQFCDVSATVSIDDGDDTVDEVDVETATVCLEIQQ

[3] = target: T2, Aspartate--tRNA(Asp/Asn) ligase (Mycobacterium tuberculosis (strain ATCC 25618 / H37Rv)) (UniProt P9WFW3); experiment: Assay for Asp RNA synthetase-1 from Mycobacterium tuberculosis; assay type: functional; details: 30 µM; note: in the data most compounds retested in dose-response had high values
T2 sequence (whole entry): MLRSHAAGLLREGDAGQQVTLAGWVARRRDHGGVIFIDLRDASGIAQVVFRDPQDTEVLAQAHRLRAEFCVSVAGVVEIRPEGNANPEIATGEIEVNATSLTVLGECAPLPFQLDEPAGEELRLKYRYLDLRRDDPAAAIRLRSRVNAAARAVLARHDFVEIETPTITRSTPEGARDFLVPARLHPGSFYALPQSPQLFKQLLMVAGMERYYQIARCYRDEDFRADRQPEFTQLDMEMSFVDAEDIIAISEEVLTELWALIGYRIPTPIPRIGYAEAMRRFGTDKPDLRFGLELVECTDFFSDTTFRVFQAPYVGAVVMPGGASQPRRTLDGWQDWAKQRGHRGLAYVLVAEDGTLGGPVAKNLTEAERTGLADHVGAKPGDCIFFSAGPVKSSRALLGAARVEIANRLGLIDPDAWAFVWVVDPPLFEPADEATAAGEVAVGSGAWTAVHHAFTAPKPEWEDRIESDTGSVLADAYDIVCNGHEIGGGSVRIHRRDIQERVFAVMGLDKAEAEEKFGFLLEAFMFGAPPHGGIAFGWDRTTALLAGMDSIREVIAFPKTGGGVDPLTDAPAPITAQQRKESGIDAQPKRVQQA

[4] = target: Sialic acid-binding Ig-like lectin 9 (Homo sapiens) (UniProt Q9Y336); experiment: Hs-Siglec9 ALPHAscreen SOP 20170721; details: 10 µM
Trypanosoma cruzi = experiment: Trypanosoma cruzi phosphomannomutase and mannose-1-phosphate guanylyltransferase assay; assay type: functional; details: 10 µM
[5] = target: T3, Arginase-2, mitochondrial (Homo sapiens) (UniProt P78540); experiment: in vitro enzyme assay to detect the production of urea directly proportional to the activity of Arginase II; assay type: functional; details: 33.3 µM; note: in the data most compounds retested in dose-response had high values
T3 sequence (whole entry): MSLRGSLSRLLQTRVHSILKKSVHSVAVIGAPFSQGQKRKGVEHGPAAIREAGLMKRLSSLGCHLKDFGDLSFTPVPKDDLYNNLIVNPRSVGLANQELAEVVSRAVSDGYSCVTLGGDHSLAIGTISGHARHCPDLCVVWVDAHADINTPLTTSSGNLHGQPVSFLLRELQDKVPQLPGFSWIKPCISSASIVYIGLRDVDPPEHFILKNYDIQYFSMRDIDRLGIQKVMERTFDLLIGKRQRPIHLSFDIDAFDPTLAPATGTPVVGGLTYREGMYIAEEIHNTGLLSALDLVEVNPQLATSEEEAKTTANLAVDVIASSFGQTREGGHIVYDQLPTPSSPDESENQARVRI

[6] = target: T4, Proteasome subunit beta (Trypanosoma cruzi) (UniProt O96673); experiment: Trypanosoma cruzi proteasome chymotrypsin-like activity (TcProtChymo) assay.; note: in the data most compounds retested in dose-response had high values; assay type: functional; details: 9.37 µM
T4 sequence (whole entry): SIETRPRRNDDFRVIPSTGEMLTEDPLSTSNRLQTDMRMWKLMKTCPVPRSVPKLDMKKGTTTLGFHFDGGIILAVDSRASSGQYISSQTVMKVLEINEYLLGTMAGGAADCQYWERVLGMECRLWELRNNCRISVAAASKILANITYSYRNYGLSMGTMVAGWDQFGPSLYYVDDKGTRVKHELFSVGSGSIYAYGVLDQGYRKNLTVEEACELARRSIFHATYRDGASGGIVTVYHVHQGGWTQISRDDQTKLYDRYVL

Homo sapiens = organism: Homo sapiens; experiment: To identify inhibition of the IFN signalling (Jak-Stat) pathway via expression of an eGFP reporter gene under the control of an IFN-stimulated response element (ISRE) containing MxA promoter.; assay type: functional; details: 30 µM
[7] = target: Shiga toxin 2 (Escherichia coli O157:H7) (UniProt P09385+P09386); experiment: E. coli 0.157:H7 Shiga Toxin SOP - stx2 screening assay; assay type: functional; details: 30 µM
[8] = target: T5, Tyrosyl-tRNA synthetase, putative (Trypanosoma cruzi (strain CL Brener)) (UniProt Q4DSP6); experiment: Trypanosoma cruzi tyrosyl tRNA synthetase (TcYRS) _High Tyrosine SOP; assay type: functional; details: 30 µM; note: in the data most compounds retested in dose-response had high values
T5 sequence (whole entry): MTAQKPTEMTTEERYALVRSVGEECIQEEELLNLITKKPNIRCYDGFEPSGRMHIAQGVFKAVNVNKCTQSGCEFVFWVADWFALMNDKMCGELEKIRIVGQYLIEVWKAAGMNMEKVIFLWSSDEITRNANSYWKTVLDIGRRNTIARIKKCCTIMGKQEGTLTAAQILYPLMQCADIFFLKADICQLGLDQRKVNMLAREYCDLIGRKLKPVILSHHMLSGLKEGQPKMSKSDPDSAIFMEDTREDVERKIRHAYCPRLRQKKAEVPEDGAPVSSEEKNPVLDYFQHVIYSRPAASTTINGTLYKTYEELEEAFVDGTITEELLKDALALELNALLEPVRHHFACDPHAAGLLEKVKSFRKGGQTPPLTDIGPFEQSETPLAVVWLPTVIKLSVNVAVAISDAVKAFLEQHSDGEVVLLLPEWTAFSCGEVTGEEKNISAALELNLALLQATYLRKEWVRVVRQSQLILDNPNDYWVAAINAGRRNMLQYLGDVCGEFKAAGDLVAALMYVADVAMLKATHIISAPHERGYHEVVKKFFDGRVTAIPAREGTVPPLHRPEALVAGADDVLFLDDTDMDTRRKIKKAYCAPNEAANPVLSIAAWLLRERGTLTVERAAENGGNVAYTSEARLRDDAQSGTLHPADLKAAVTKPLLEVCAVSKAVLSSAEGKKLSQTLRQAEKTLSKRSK

[9] = target: T5, Tyrosyl-tRNA synthetase, putative (Trypanosoma cruzi (strain CL Brener)); experiment: Trypanosoma cruzi tyrosyl tRNA synthetase (TcYRS) SOP; assay type: functional; details: 30 µM
[10] = target: Chromo domain-containing protein 1 (Saccharomyces cerevisiae (strain ATCC 204508 / S288c) (Baker's yeast)) (UniProt P32657); experiment: ScCHD-1 Enzyme Inhibition Assay; assay type: functional; details: 30 µM; note: in the data most compounds retested in dose-response had high values
Chromo domain-containing protein 1 (Saccharomyces cerevisiae (strain ATCC 204508 / S288c) (Baker's yeast)), sequence (P32657 whole entry, the tested form may be a part): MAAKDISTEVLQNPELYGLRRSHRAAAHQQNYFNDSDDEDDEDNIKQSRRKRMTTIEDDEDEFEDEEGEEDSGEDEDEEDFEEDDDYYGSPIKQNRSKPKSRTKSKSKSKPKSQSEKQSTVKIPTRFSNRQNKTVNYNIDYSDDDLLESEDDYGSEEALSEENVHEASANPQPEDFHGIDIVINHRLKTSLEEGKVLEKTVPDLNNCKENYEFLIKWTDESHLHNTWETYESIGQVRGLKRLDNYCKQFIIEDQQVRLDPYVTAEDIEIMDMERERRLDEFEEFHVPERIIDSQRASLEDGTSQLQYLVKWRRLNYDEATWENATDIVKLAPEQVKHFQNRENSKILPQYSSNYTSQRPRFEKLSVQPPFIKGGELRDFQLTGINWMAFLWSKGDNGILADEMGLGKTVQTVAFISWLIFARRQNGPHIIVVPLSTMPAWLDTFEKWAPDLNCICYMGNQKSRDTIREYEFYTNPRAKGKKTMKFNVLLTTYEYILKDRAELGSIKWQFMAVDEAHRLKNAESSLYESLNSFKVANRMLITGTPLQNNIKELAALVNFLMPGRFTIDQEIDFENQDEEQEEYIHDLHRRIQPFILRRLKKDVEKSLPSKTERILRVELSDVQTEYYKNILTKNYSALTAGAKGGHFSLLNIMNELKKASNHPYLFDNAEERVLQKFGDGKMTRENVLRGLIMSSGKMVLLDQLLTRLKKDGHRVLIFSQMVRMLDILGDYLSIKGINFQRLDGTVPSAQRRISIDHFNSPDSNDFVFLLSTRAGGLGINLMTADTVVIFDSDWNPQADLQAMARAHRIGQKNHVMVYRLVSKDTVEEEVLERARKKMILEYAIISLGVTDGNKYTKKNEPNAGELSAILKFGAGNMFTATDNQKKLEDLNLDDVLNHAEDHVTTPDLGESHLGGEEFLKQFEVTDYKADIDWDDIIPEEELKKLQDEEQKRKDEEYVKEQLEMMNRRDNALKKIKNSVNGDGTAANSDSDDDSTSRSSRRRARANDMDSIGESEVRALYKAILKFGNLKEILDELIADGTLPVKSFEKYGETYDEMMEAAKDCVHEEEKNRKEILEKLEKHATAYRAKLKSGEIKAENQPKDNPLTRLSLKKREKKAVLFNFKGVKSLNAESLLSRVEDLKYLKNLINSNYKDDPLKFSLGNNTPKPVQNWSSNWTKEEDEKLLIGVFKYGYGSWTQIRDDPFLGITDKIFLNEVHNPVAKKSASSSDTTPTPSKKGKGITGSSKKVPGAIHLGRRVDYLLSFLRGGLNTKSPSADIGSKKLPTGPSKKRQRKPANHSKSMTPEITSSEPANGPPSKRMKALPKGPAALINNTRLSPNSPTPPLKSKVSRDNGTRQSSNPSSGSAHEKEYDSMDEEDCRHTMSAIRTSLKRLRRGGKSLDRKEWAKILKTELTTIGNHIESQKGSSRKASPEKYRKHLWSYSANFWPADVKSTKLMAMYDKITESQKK

Sialic acid-binding Ig-like lectin 9 (Homo sapiens), sequence (Q9Y336 whole entry): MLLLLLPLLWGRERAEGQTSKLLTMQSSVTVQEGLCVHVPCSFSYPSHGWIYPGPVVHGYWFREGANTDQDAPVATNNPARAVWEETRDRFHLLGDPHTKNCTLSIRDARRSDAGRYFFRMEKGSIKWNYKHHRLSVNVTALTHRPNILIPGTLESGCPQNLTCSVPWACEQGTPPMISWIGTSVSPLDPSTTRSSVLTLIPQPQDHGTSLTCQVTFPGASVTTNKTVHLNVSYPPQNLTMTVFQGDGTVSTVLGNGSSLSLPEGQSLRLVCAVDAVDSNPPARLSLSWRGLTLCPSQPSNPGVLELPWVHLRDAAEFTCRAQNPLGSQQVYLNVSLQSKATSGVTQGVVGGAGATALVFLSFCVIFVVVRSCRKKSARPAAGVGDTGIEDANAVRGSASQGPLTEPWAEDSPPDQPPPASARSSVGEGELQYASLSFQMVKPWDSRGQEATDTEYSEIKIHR
Protein translocase subunit SecA (Escherichia coli (strain K12)), sequence (P10408 whole entry): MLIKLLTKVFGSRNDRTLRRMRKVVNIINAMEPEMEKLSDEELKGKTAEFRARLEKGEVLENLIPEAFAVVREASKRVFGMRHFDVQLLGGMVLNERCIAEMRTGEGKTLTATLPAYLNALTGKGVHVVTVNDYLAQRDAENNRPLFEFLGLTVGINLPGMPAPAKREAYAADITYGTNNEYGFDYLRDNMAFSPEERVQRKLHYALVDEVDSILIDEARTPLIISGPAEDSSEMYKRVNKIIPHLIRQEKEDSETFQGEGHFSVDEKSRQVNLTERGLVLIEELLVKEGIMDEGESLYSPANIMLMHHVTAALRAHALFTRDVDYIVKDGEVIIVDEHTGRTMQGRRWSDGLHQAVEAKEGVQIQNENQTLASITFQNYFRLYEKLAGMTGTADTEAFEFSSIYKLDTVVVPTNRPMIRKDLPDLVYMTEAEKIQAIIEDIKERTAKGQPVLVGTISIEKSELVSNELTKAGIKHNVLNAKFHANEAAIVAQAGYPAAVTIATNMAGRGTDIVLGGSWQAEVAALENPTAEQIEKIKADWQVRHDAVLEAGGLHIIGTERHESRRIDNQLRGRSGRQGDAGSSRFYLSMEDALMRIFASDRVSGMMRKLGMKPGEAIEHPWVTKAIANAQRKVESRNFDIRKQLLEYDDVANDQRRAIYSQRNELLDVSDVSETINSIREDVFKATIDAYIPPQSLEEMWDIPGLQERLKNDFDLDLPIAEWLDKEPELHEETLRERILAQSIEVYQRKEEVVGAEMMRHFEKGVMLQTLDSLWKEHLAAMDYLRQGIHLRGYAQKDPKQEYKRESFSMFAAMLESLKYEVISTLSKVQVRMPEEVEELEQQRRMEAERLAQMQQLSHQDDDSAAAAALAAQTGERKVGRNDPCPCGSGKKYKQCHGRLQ

| SMILES | Percent Effect [1] [%] | Percent Effect [2] [%] | Percent Effect [3] [%] | Percent Effect [4] [%] | Percent Effect (Trypanosoma cruzi) [%] | Percent Effect [5] [%] | Percent Effect [6] [%] | Percent Effect (Homo sapiens) [%] | Percent Effect [7] [%] | Percent Effect [8] [%] | Percent Effect [9] [%] | Percent Effect [10] [%] |
| --- | --- | --- | --- | --- | --- | --- | --- | --- | --- | --- | --- | --- |
| O=C1C[C@H]2[C@H](CCN2Cc2ccccn2)N1CC1CC1 | -3.35 | 11.7 | 1.05 | -4.27 | -5.25 | 5.02 | 12.4 | 12.4 | -21.2 | 6.76 | 2.5 | -6.54 |
| Cn1cc(CN2C[C@@H]3[C@@H](C2)OCC(=O)N3Cc2ccncc2)cn1 | -5.79 | 3.9 | 4.5 | -1.61 | 1.07 | 0.81 | 15.8 | 8.18 | 1.35 | -0.526 | 17.9 | 0.0412 |
| Cc1cccc(CN2CC[C@H]3[C@H]2CCN3Cc2cnn(C)c2)n1 | -6.02 | 3.9 | -3.89 | 2.88 | 0.75 | -0.457 | -2.15 | 34 | -8.6 | -1.93 | -10 | 1.01 |
| CCc1ccc(CN2CCN(C)c3ncccc3C2)o1 | -8.73 | 1.3 | -0.259 | 15.1 | -1.27 | -3.24 | 7.68 | 6.96 | 1.33 | 3.68 | -5.13 | -4.2 |
| O=C1CC[C@H]2[C@H](CCN2Cc2ccccn2)N1CC1CCOCC1 | -3.55 | 9.09 | -4.23 | -1.65 | -5.63 | 2.74 | 3.35 | 8.69 | -14 | -0.966 | 2.5 | -0.494 |
